Each structure is given as a SMILES string. Out of some 130,000 compounds screened, about 1,900 (1.5%) were called active. Not shown: some 5% with an inconclusive outcome. This excerpt belongs to a sample that is enriched for actives. Values without a mark were called inactive. The call rests on the fitted dose curve; in most records, active means well fitted cell-killing curve with a large enough effect; inconclusive means small, poorly fitted or top-dose-only effect; inactive means no such curve, though single readings can be large or run the other way.

Experimental findings from PubChem BioAssay AID902 (National Center for Advancing Translational Sciences (NCATS), 2007) are described below.
On the % scale 0 is the no-effect control and ±100 the full control effect; potency means the concentration at half of the fitted maximal effect.

This test can be described thus: qHTS Screen for Compounds that Selectively Target Cancer Cells with p53 Mutations: Cytotoxicity of p53ts Cells at the Nonpermissive Temperature. Further: nearly all actives have a fitted effect of over 55% in size. Particulars: H1299-p53A138V viability at 39C, ATP luminescence, 24 h; series mostly up to 46.1 µM; activity change, negative = cell killing: at the top concentration. The source says:
NIH Chemical Genomics Center [NCGC] NIH Molecular Libraries Screening Centers Network [MLSCN] MLSCN Grant: 1 X01 MH079844-01 Assay Submitter (PI): Dr. SUN, YI, University of Michigan NCGC Assay Overview: Synthetic Lethal Screen for Compounds to Kill Cancer Cells with p53 Mutation. Tumor suppressor gene p53 serves as a major cellular barrier against tumorigenesis. […] The goal of this screening is to identify small molecule probes that selectively kill cancer cells with mutations in p53. This screening was carried out using two lines of H1299 lung cancer cells. The H1299-p53 A138V line express a temperature sensitive p53 mutant (p53ts) in which the mutant p53 protein (A138V) is in the mutant confirmation when grown at 39C (the nonpermissive temperature) and in the wild type conformation when grown at 32C (the permissive temperature). A H1299-neo line (p53 null) grown at both 39C and 32C were used as counter-screens to filter out false positive associated with temperature shifting. The small molecular compounds that selectively target mutant p53-containing cancer cells were selected as candidate probes for further study. A cytotoxicity assay based on the measurement of ATP contents in cells was used in this screen. Concentration-responses of all the compounds in the library collection were determined in qHTS using the cell lines and temperature conditions as above.
NCGC Assay Protocol Summary: Both the H1299-p53A138V and H1299-neo cell lines were provided by Dr.Yi Sun, a PI at the University Michigan. The cells were maintained and cultured at 37C. The resuspended frozen cells were used to plate the cells in the 1536-well assay plates at a density of 600 cells per well in 5 ul medium. The assay plates with the cells were incubated at 37C for 16 to 30 hours before the experiments. The library compounds in DMSO solution were added to the cells in assay plates and incubated 24 hours at 39C (for mutant p53 conformation) or 32C (for normal p53 conformation as control). An ATP_lite assay kit (PerkinElmer) was used to determine the cell viability. Tomaxifen (100uM) was used as the positive control for cell killing. Data were normalized to the controls for basal activity (DMSO only) and 100% killing (100uM tamoxifen). AC50 values were determined from concentration-response data modeled with the standard Hill equation. P53 assay protocol: 1. Reagent; 5 uL H1299-p53A138V or H1299-neo cell cells/well 2. Time; overnight; 37C incubation 3. Compounds; 23 nL; 5.9 nM to 46 uM 4. Controls; 23 nL; Tamoxifen 100 uM 5. Time; 24 hr; 39C incubation 6. Reagent; 3 uL; ATP_Lite reagent 7. Time; 20 min; Room Temperature 8. Detection; Luminescence; Viewlux plate reader Keywords: p53, synthetic lethal, cancer, cell viability, cytotoxicity, H1299 cell line, luminescence, MLSMR, MLSCN, NIH Roadmap, qHTS, NCGC
In general terms: In qHTS, concentration-response curves come from the screen itself.
For `CCOC(=O)c1cccc(NC(=O)c2cc(CN3CCCC3)on2)c1`, the “activity change, negative = cell killing” value was -17.2%.

For the molecule `Oc1c(C(c2ccccn2)N2CCOCC2)ccc2cccnc12` (configuration not stated), the Potency is 12.6 µM (active).

`COc1ccc2cc(-c3nc(Cl)c4c5c(sc4n3)CC(C)CC5)c(=O)oc2c1` (configuration not stated): the “activity change, negative = cell killing” value was 8.48%.

On to `Cc1cccc(OCC(=O)N(Cc2ccc(C(C)C)cc2)Cc2ccco2)c1C`, for which the “activity change, negative = cell killing” value is -28%.

`COc1ccc(CNC(=O)c2ccc3c(c2)nc2n3CCOC2)c(OC)c1`: the “activity change, negative = cell killing” value was -4.85%.

As to `CCOc1ccc(Nc2c(S(=O)(=O)c3ccccc3)cnc3ccccc23)cc1`, the “activity change, negative = cell killing” value was -6.31%.

Consider `CCc1ccc(-n2nnc(-c3nc(-c4ccccc4)no3)c2C)cc1`, for which the “activity change, negative = cell killing” value is -4.05%.

With `CCOC(=O)c1c(C)oc2nc(C)nc(Nc3ccc(CC)cc3)c12`, the “activity change, negative = cell killing” value was 12.3%.

Turning to `COc1ccc(C(=O)Nc2nncs2)c(OC)c1`, the “activity change, negative = cell killing” value is -26.2%.

`COc1ccc(-c2cc(-c3nc(-c4cc(OC)c(OC)c(OC)c4)no3)[nH]n2)c(OC)c1`: the “activity change, negative = cell killing” value is -1.36%.

Regarding `N#C/C(=C(/O)COC(=O)COc1ccc(Cl)cc1)c1nc2ccccc2[nH]1`, the Potency is 20 µM (active).

For `CCCCOc1ccc(C(=O)Nc2cccc(-c3nc4ccccc4o3)c2C)cc1`, the “activity change, negative = cell killing” value is 35.1%.

`CC(C)c1ccc(NC(=O)c2ccc3c(O)c(S(=O)(=O)c4ccccc4)c(=O)[nH]c3c2)cc1`: the Potency is 6.31 µM (active).

`Fc1ccc2nc(N3CCCCC3)sc2c1`: the “activity change, negative = cell killing” value is 7.22%.

As for `Cn1c(=O)c2c(-c3ccccc3Br)n(Cc3ccccc3)cc2n(C)c1=O`, the “activity change, negative = cell killing” value is -12.6%.

In the case of `Cn1c(=O)nc2n(-c3ccc(Br)cc3)c3cccc(Cl)c3cc-2c1=O`, the “activity change, negative = cell killing” value was 8.85%.

As for `O=C(NCCS(=O)(=O)N1CCN(c2ccc(F)cc2)CC1)c1ccccc1Br`, the “activity change, negative = cell killing” value is -17.1%.

Consider `Cc1cccc(-n2ncc3c(N4CCc5ccccc54)ncnc32)c1`, for which the “activity change, negative = cell killing” value was -5.45%.

Consider `COc1ccc(CNC(=O)c2ccc3c(O)c(S(=O)(=O)c4ccccc4)c(=O)[nH]c3c2)cc1`, for which the “activity change, negative = cell killing” value was -10.2%.

On to `Cc1ccc(Cl)cc1NC(=O)C1CCCN(c2cnccn2)C1` (configuration not stated), for which the “activity change, negative = cell killing” value was -7.25%.

Turning to `C=CCN(CC=C)C(=O)CN1C(=O)c2ccccc2C1=O`, the “activity change, negative = cell killing” value was 3.05%.

As for `O=C(c1cc(-c2ccc(F)cc2)on1)N1CCN(c2ccc(F)cc2)CC1`, the “activity change, negative = cell killing” value was 9.22%.

With `COc1ccccc1CNc1ncnc2ccc(-c3ccc4c(c3)OCO4)cc12`, the “activity change, negative = cell killing” value was -3.34%.

In the case of `O=C(c1cccc(Cl)c1)N1CCN(CCc2ccncc2)CC1`, the “activity change, negative = cell killing” value is 0.144%.

Consider `CCCN(CCC)CCNC(=O)Cn1cnc2sc(C)c(S(=O)(=O)N3CCC(C)CC3)c2c1=O`, for which the “activity change, negative = cell killing” value was 24.7%.

`COC(=O)c1ccc(C2C(C(=O)Nc3ccccc3)=C(C)Nc3nc4ccccc4n32)cc1` (configuration not stated): the Potency is 12.6 µM (active).

With `Cc1ccc(C)c(N2CCN(c3ccc4cc(S(=O)(=O)N5CCC(C)CC5)ccc4n3)CC2)c1`, the “activity change, negative = cell killing” value is -15.3%.

`CCOc1ccc(NC(=O)c2ncoc2-c2ccco2)cc1`: the Potency is 7.94 µM (active).

On to `NC(=O)CSc1oc(-c2cccs2)nc1S(=O)(=O)c1ccccc1`, for which the “activity change, negative = cell killing” value was 11.5%.

On to `Cc1nn2c3cc(N4CCOCC4)ccc3nc2c2ccccc12`, for which the Potency was 2 µM (active).

As to `CCS(=O)(=O)N1CCc2cc(C(=O)NCc3ccc(C)cc3)ccc21`, the “activity change, negative = cell killing” value was -3.8%.

Regarding `CC(C)S(=O)(=O)c1oc(-c2ccc(F)cc2)nc1S(=O)(=O)c1ccc(F)cc1`, the Potency was 3.16 µM (active).

Consider `Cc1c2cnn(-c3ccccc3)c(=O)c2c(C)n1C(C)C(=O)Nc1ccc(Br)cc1F` (configuration not stated), for which the “activity change, negative = cell killing” value was 6.87%.

For `Cc1ccc(OCC(=O)Nc2ccc(-c3nnc(-c4ccco4)o3)cc2)cc1`, the “activity change, negative = cell killing” value was -5.57%.

With `CCCc1nn2c(=O)cc(COC(=O)c3ccc(NC(=O)COc4ccc(F)cc4)cc3)nc2s1`, the “activity change, negative = cell killing” value was 11.1%.

Consider `COc1cccc(CNC(=O)CSc2c3c(nc4cc(Cl)ccc24)CCCC3)c1`, for which the “activity change, negative = cell killing” value was 24.3%.

As to `CN(c1nc2ccccc2n2c(-c3ccco3)nnc12)S(=O)(=O)c1ccccc1`, the “activity change, negative = cell killing” value is 1.85%.

Turning to `c1ccc(-n2ncc(-c3nn[nH]n3)n2)cc1`, the “activity change, negative = cell killing” value was -2.58%.

For the molecule `CCOC(=O)Cc1ccc(NC(=O)Nc2c[nH]c(=O)[nH]c2=O)cc1`, the “activity change, negative = cell killing” value is -11.2%.

On to `Cc1ccc(NC(=O)c2ccc3[nH]c(C)cc(=O)c3c2)c(C)c1`, for which the “activity change, negative = cell killing” value was 10.7%.

As to `COc1ccc2nc(Nc3nc4cc5c(cc4s3)OCCO5)sc2c1`, the “activity change, negative = cell killing” value was -17.6%.

Turning to `CN(C(=O)CN1C(=O)CCSc2ccc(S(=O)(=O)N3CCCC3)cc21)c1ccccc1`, the “activity change, negative = cell killing” value is -4.63%.

In the case of `Cc1ccc(S(=O)(=O)/N=C(/Nc2ccccn2)c2ccc(Cl)cc2)cc1`, the “activity change, negative = cell killing” value was -15.9%.

For `COc1ccc(N2C(=O)CS(=O)(=O)C23C(=O)N(Cc2ccc(C)cc2)c2ccccc23)cc1Cl` (configuration not stated), the “activity change, negative = cell killing” value was 21%.

Turning to `CCOC(=O)CNC(=O)c1cc2c(=O)n3cccc(C)c3nc2s1`, the “activity change, negative = cell killing” value is -21.7%.

Turning to `CCCC(=O)N1c2ccc(-c3csc(N)n3)cc2CC1C` (configuration not stated), the Potency was 12.6 µM (active).

Regarding `C=CC(=O)c1ccc2ccccc2c1`, the Potency was 10 µM (active).

Turning to `O=C(NCc1ccccc1)c1cc(-c2cccc(Cl)c2)on1`, the “activity change, negative = cell killing” value was 18%.

For the molecule `O=C(CN1C(=O)c2ccccc2S1(=O)=O)N1CCc2ccccc21`, the Potency is 2 µM (active).

On to `Cc1ccc(CNC(=O)c2ccc(CS(=O)Cc3cccc(Cl)c3)o2)cc1` (configuration not stated), for which the “activity change, negative = cell killing” value was -16.2%.

Take `COc1ccccc1-c1cc(C(F)(F)F)nc(S(=O)(=O)CCCC(=O)Nc2ccc(F)cc2F)n1`: the “activity change, negative = cell killing” value was -100%.

On to `CCOc1ccc(CCNC(=O)c2ccc3c(c2)sc2nc(-c4ccc(F)cc4)cn23)cc1OCC`, for which the “activity change, negative = cell killing” value was -30%.
